According to PubChem BioAssay (NCATS):
Records with an inconclusive call do not appear. Values without a mark were called inactive. Active and inactive are the calls of the source. The call rests on the fitted dose curve; in most records, active means well fitted inhibition curve with a large enough effect; inconclusive means small, poorly fitted or top-dose-only effect; inactive means flat fitted curve, though single readings scatter.

Test system: CRL-7250
Assay: Cytotoxic Profiling of Annotated Libraries Using Quantitative High-Throughput Screening (AID 1296008); further: nearly all actives have a fitted effect of over 60% in size
Conditions: Five cell lines viability, CellTiter-Glo ATP luminescence, 48-72 h; max response: stronger effect = lower value
Method in brief: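 Cells exposed to compounds for 48 or 72 hr at 37 degrees Celsius. Viability read as ATP-coupled luminescence with CellTiter-Glo after 10 min at room temperature.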
On the % scale 0 is the no-effect control and ±100 the full control effect.

| SMILES | max response | outcome |
| --- | --- | --- |
| COc1cccc(Cn2ncc3c4sc(S(C)=O)cc4n(C)c3c2=O)c1 (centres undefined) | 2.15% | – |
| CC(C)CC(=O)O[C@@H]1O[C@H](CO)[C@@H](O[C@H]2O[C@H](C)[C@@H](N[C@H]3C=C(CO)[C@@H](O[C@H]4O[C@H](CO)[C@@H](O[C@H]5O[C@H](CO)[C@@H](O[C@H]6O[C@H](CO)[C@@H](O)[C@H](O)[C@H]6O)[C@H](O)[C@H]5O)[C@H](O)[C@H]4O)[C@H](O)[C@H]3O)[C@H](O)[C@H]2O)[C@H](O)[C@H]1O | 1.09% | – |
| COc1ccc(C2COc3cc(O)ccc3C2)c(O)c1OC (centres undefined) | – | inactive |
| CCN1CCN(C(=O)N[C@@H](C(=O)N[C@@H]2C(=O)N3[C@@H]2SC(C)(C)[C@@H]3C(=O)O)c2ccccc2)C(=O)C1=O | -7% | – |
| COc1ccc(/C=C/C(N)=O)cc1OC | – | inactive |
| N[C@@H](CC(=O)Nc1ccc(Oc2cc(F)c(F)cc2Br)cc1)C(=O)O | -23% | – |
| COc1cc(O)cc2c1C(=O)OC(C)C2 (centres undefined) | 4.54% | – |
| COc1cc(/C=C/C(=O)O[C@@H]2C[C@](O)(C(=O)O)C[C@@H](O)[C@H]2O)ccc1O | -5.29% | – |
| Cc1cn(C[C@H](N)C(=O)O)c(=O)n(Cc2ccsc2C(=O)O)c1=O | -3.54% | – |
| CC(O)C1CCC2C3CCC4CC(OC5OC(C(=O)O)C(O)C(O)C5O)CCC4(C)C3CCC12C (centres undefined) | -11.7% | – |
| C/C=C1/[C@H](O[C@@H]2O[C@H](CO)[C@@H](O)[C@H](O)[C@H]2O)OC=C2C(=O)O[C@@H]3C[C@@H](C(C)CO)[C@H](COC(=O)C[C@H]21)[C@H]3C (some centres undefined) | 3.26% | – |
| COc1ccc(NC(=O)c2ccc(-c3ccc(C(N)=O)cc3C)cc2)cc1N1CCN(C)CC1 | -5.67% | – |
| Cc1cccc(-c2nn3c(c2-c2ccnc4ccc(C(N)=O)cc24)CCC3)n1 | 1.85% | – |
| CC1(C)CC[C@]2(C(=O)OC3OC(CO)C(O)C(O)C3O)CC[C@]3(C)C(=CCC4[C@@]5(C)C[C@@H](O)[C@H](OC6OC(C(=O)O)C(O)C(O)C6O)C(C)(C)C5CC[C@]43C)[C@@H]2C1 (some centres undefined) | 2.21% | – |
| O=C(NCC(=O)N1CCCC1)Nc1ccc2ccccc2c1 | 3.04% | – |
| O=C(c1c2ccccc2cc2ccccc12)N1CCC(N2CCC[C@@H](C(=O)N3CCOCC3)C2)CC1 | 2.01% | – |
| CC(C)c1ccc2c(c1)C(O)CC1C(C)(CO)CCCC21C (centres undefined) | -14% | – |
| C=CCc1cc(OC)c(OC(C)C(O)c2ccc(O)c(OC)c2)c(OC)c1 (centres undefined) | -6.23% | – |
| COc1cc(O)cc(O[C@@H]2O[C@H](CO)[C@@H](O[C@@H]3OC[C@](O)(CO)[C@H]3O)[C@H](O)[C@H]2O)c1OC | 2.5% | – |
| CC1(C)COC(=O)[C@@H]1O[C@@H]1O[C@H](CO)[C@@H](O)[C@H](O)[C@H]1O | 4.71% | – |

| SMILES | max response | outcome |
| --- | --- | --- |
| C[C@@H]1O[C@@H](O[C@H]2[C@@H]3C=CO[C@@H](O[C@@H]4O[C@H](CO)[C@@H](O)[C@H](O)[C@H]4O)[C@@H]3[C@@]3(CO)O[C@@H]23)[C@H](O)[C@H](O)[C@H]1OC(=O)/C=C/c1ccc(O)cc1 | -9.97% | – |
| Cc1c(NC(=O)N2CCOCC2)ccc2c1c1ccccc1n2C(C)C | – | inactive |
| COC(=O)C1=COC(OC2OC(CO)C(O)C(O)C2O)C2C(COC(=O)/C=C/c3ccc(O)c(O)c3)C(O)C(O)C12 (centres undefined) | – | inactive |
| O=C(OC[C@H]1O[C@H](O[C@]2(CO)O[C@H](CO)[C@@H](O)[C@@H]2O)[C@H](O)[C@@H](O)[C@@H]1O)c1ccc(O)cc1 | -3.61% | – |
| C=CC(C)(O)C1CC2C3(C)CCCC(C)(C)C3C(O)C(O)C2(C)O1 (centres undefined) | -10.8% | – |
| CC1CC(=O)[C@]2(O)C(C(=O)OCCc3ccc(O)c(O)c3)=CO[C@@H](O[C@@H]3O[C@H](CO)[C@@H](O)[C@H](O)[C@H]3O)[C@H]12 (some centres undefined) | 4.18% | – |
| COc1cc(O)cc2c1C(=O)OC(C)CCCCCCC2 (centres undefined) | 0.54% | – |
| C=C(C)[C@H]1CC[C@]2(C(=O)O)CC[C@]3(C)C(CCC4[C@@]5(C)CCC(=O)C(C)(C)C5CC[C@]43C)C12 (some centres undefined) | -18.5% | – |
| OCC1OC(Oc2cc(O)cc(/C=C/c3ccc(OC4OC(CO)C(O)C(O)C4O)cc3O)c2)C(O)C(O)C1O (centres undefined) | – | inactive |
| CC(C)[C@](O)(c1ccc2cc(OC(F)F)c(OC(F)F)cc2c1)c1cn[nH]n1 | – | inactive |
| C/C=C1/[C@H](O[C@@H]2O[C@H](CO)[C@@H](O)[C@H](O)[C@H]2O)OC=C(C(=O)OC)[C@H]1CC(=O)OCCc1ccc(OC(=O)C[C@@H]2C(C(=O)OC)=CO[C@@H](O[C@@H]3O[C@H](CO)[C@@H](O)[C@H](O)[C@H]3O)/C2=C/C)cc1 | -8.75% | – |
| C/C(=C/CO)CC[C@H]1[C@]2(C)C[C@H](O)CC(C)(C)[C@H]2CC[C@]1(C)O | -3.5% | – |
| C[C@@H]1O[C@@H](O[C@@H]2\C=C/C=C\C=C/C=C\C[C@H](C)OC(=O)/C=C\[C@H]3O[C@@H]3C[C@H](O)C[C@]3(O)C[C@@H](O)[C@@H](C(=O)O)[C@H](C2)O3)[C@H](O)[C@H](N)[C@@H]1O | 3.44% | – |
| COc1cc(C)c(C(=O)O[C@@H]2[C@H](O)[C@@H](CO)O[C@H]2n2ccc(=O)[nH]c2=O)c(OC)c1 | – | inactive |
| C=C(CCO)C(=O)OCC1OCC(OC(=O)C(=C)CCO[C@@H]2O[C@H](CO)[C@@H](O)[C@H](O)[C@H]2O)C(O)C1O (some centres undefined) | -6.14% | – |
| COc1ccc(/C=C/C(=O)N2CCCC2)cc1 | 1.09% | – |
| C[C@@H]1O[C@@H](OC[C@H]2O[C@@H](OCc3ccccc3)[C@H](O)[C@@H](O)[C@@H]2O)[C@H](O)[C@H](O)[C@H]1O | – | inactive |
| CC(=O)O[C@@H]1C=C2[C@H](CC[C@@]3(C)[C@@]2(O)CC[C@H]2Cc4c([nH]c5ccccc45)[C@@]23C)O[C@@H]1C(C)(C)O | -3.54% | – |
| Cc1cc(Cn2cnc3c2CC(C(=O)O)N(C(=O)C(c2ccccc2)c2ccccc2)C3)ccc1N(C)C (centres undefined) | – | inactive |
